Compounds with a hit are over-represented: about 2.1% of the library has one in this group of screens.
Abeta yeast res – compounds reversing amyloid beta toxicity in yeast. yeast expressing A-beta42, growth rescue, OD600, 48 h; response scale: 0% DMSO, 100% iron-clioquinol control. Potency, µM (series often up to 46.1 µM), usual class: activators. actives 0.063% (n = 410,000). AID 1347071; also: nearly all actives have a fitted effect of over 55% in size
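Yeast A-beta toxicity model in growth medium with pinned compounds, 48 h at 30 C; growth read as absorbance at 600 nm. Normalized to FeCl3/clioquinol equimolar mix (positive) and DMSO (negative).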
TDP43 rescue – TDP-43 toxicity inhibition in yeast; TDP-43 expressing yeast growth rescue, BacTiter-Glo, 24 h; Potency, µM (titrated, usually from 46.1 µM), for inactives: top-dose growth rescue (activation), most hits filed as activators; actives 1.8% (n = 410,000); also: % of control where 0% means no effect; nearly all actives have a fitted effect of over 50% in size
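Cell-based yeast growth screen: TDP-43 expression induced in galactose, inoculum OD600=0.02 after raffinose pregrowth to mid-log. Read-out BacTiter-Glo luminescence at 24 hr, 30 deg C; inhibition of toxicity seen as signal increase.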
aSyn rescue – inhibitors of alpha-synuclein toxicity in yeast; Yeast expressing alpha-synuclein, growth rescue, BacTiter-Glo, 24 h; Potency, µM (highest dose often 46.1 µM), for inactives: at the highest dose growth rescue (activation), actives largely listed as activators; actives 0.14% (n = 370,000); AID 652106; also: % of control where 0% means no effect; nearly all actives have a fitted effect of over 65% in size
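Screening used galactose-induced yeast with toxic alpha-synuclein levels, exposed to compound for 24 hr at 30 deg C. Cell growth, read with BacTiter-Glo luminescence, gave the measured signal.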
FUS suppressor – FUS proteinopathy suppression in yeast; S. cerevisiae FUS-expressing, growth rescue, OD600, 24 h; Potency, µM (titrated, usually from 76.6 µM), most hits filed as activators; actives 0.24% (n = 390,000);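 also: plate controls were DMSO vehicle for no effect and reference control for full effect; nearly all actives have a fitted effect of over 55% in size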
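Toxicity suppression screen in FUS-yeast. Cells induced with 2% galactose, starting OD 0.005, treated 24hr at 30C with compounds at multiple final concentrations; growth by OD600.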
An asterisk follows results filed as active; i = inactive; ? = inconclusive; · = not tested or not shown; ! = a repeat was not active. Calls follow the shape of the dose curve; as a rule, active = well fitted curve in the direction sought with a large enough effect; inconclusive = small, poorly fitted or top-dose-only effect, or another doubt; inactive = no such curve, though single readings can be large; an effect the other way counts as inactive or inconclusive. Potency is read from the fitted curve at half-maximal effect.

SMILES	Abeta yeast res	TDP43 rescue	aSyn rescue	FUS suppressor
O=C(c1ccc(Cl)cc1)C1CCN(c2ncnc3sccc23)CC1	·	·	·	i
O=C(NC(=S)Nc1ccc(N2CCOCC2)c(Cl)c1)c1cncc(Br)c1	i	20µM*	-8%	i
c1ccc(CC2CCN(c3ncnc4sccc34)CC2)cc1	i	13µM*	-1%	i
O=C(Nc1ccc(NC(=O)c2cccs2)cc1)c1ccc2c(c1)OCCO2	i	-1%	?	i
C=CCc1c(C)nc2nc(SCC(=O)Nc3cccc(Cl)c3)nn2c1C	i	32µM*	·	i
C=CC(C)=C[C@@]1(C)SC(=O)C(C)=C1O	·	·	-2%	·
CCn1c(=O)c2cc(C(=O)N3CCOCC3)sc2c2ccccc21	i	23%	0%	i
O=C(c1ccccc1F)N1CCN(c2cnn(-c3cccc(Cl)c3)c(=O)c2Cl)CC1	i	20µM*	-3%	i
CCCN(Cc1nnc(-c2ccccc2Cl)o1)C(=O)COc1ccc(Cl)cc1	i	35µM*	6%	·
Nn1c(SCC(=O)Nc2nccs2)nnc1-c1cc(-c2ccc(Cl)cc2)n[nH]1	·	·	·	i
CN(Cc1ccccc1)c1ccc(C(=O)O)cc1[N+](=O)[O-]	i	16µM*	0%	i
CC(C)c1ccc(N2C(=O)CSC23C(=O)N(C)c2ccccc23)cc1 (stereo unspecified)	i	26%	-14%	i
CC(=O)Nc1cc(C(=O)NCc2ccco2)ccc1Sc1ccc(Cl)cc1	i	0%	-2%	i
O=C1c2ccccc2NC(c2ccccc2)N1Cc1ccccc1 (stereo unspecified)	i	16µM*	9%	i
Cc1scc(C(=O)N2CCN(c3ccc(Cl)cc3)CC2)c1C	i	14µM*	7%	i
O=C(OC12CCCN(C1)/C(=C/c1ccccc1)C2)c1ccc(Cl)cc1 (stereo unspecified)	·	·	·	i
O=C(O)c1ccc(N/N=C/c2cn(Cc3ccc(F)cc3)c3ccccc23)cc1	i	?	-15%	i
CCCCN(CCCC)S(=O)(=O)c1ccc(NC(=O)c2cccs2)cc1	i	-29%	-3%	2µM*
COc1ccc(-c2csc(CCn3nc(C)cc3C)n2)cc1	i	18µM*	-7%	i
Cc1ccccc1NC(=S)NCCSc1ccc(Cl)cc1	i	18µM*	1%	i
CCn1c(/C=C2/C(=O)N(C)c3ccccc32)nc2ccccc2c1=O	i	14µM*	19%	i
CCCCCc1ccc(NC(=O)OCCCN2CCC3(CCC(c4ccccc4)CC3)C2=O)cc1 (stereo unspecified)	·	·	·	i
COc1ccc(C(=O)c2sc(Nc3ccccc3)nc2C)cc1	i	25µM*	12%	i
COc1ccc(/C=C/c2nc3ccccc3n2Cc2ccccc2OC)cc1	i	?	-12%	i
COC(=O)[C@]12CCCCC=C1N(Cc1ccc(OC)cc1)C(=O)[C@@H]2CC(=O)N1CCN(C(=O)C2CC2)CC1	·	·	·	i
SMILES	Abeta yeast res	TDP43 rescue	aSyn rescue	FUS suppressor
O=C(N[C@H]1C/C=C\C[C@H](CC(=O)N(CCO)Cc2ccccc2)C(=O)N[C@H](Cc2c[nH]c3ccccc23)COC1=O)OCC1c2ccccc2-c2ccccc21	i	6%	2%	22µM*
C=CCN(C)CC#CCCCCl	·	·	·	i
COc1cccc(-c2nc(NC(C)(C)C)c3ccccc3n2)c1O	i	?	-11%	i
CCOc1ccccc1NC(=O)CSc1nccn1-c1cccc(C)c1	i	18µM*	14%	i
CCc1ccc2[nH]c(=O)c(CN(Cc3cccs3)Cc3nnnn3Cc3ccccc3)cc2c1	·	·	1%	·
COc1ccccc1NC(=O)CCSc1nnc(-c2ccco2)o1	i	-5%	-3%	i
N/C(=N\OC(=O)CCCOc1ccccc1)c1ccncc1	i	-3%	9%	i
CN1C2=N[C@H](c3cccc(C(F)(F)F)c3)CC(=O)N2/C(=C\c2ccccc2)[C@H]1c1ccccc1	·	·	·	i
CCn1c2ccccc2c2nnc(SCc3ccccc3)nc21	i	25µM*	-18%	i
Cc1nn(-c2ccccc2)c2sc(C(=O)NC3CCCCCCC3)cc12	·	·	·	i
Cc1ccc(Nc2c([N+](=O)[O-])c(=O)n(C)c3ccccc23)cc1	i	?	19%	i
CCn1c(COc2ccc(C)cc2)nnc1SCC(=O)Nc1cc(OC)ccc1OC	i	13µM*	2%	?
O=S(=O)(c1ccc(Cl)cc1)c1snnc1-c1ccccc1	i	?	-5%	i
COc1ccc(NC(=O)CCS(=O)(=O)c2ccccc2Cl)cc1S(=O)(=O)Nc1ccc(Cl)cc1	i	-2%	-3%	32µM*
O=C(c1ccc(CS(=O)(=O)c2c(Cl)cccc2Cl)o1)N1CCN(c2ccccc2)CC1	i	29%	·	28µM*
CCC(=O)Nc1ccc(Cl)c(NC(=S)NC(=O)c2ccco2)c1	i	11µM*	-2%	i
COC(=O)CC(=O)CSc1nc2c(cc1C#N)CCC2	i	-4%	1%	i
Cc1ccc(-c2nc3ccc([N+](=O)[O-])cc3[nH]2)cc1	i	18µM*	1%	i
CC1(C)Cc2c(C#N)c(N3CCN(C(=O)c4ccccc4)CC3)nc(Cc3ccccc3)c2CO1	i	8%	-1%	i
S=C(NCc1ccccn1)Nc1ccc(Br)cc1Cl	?	13µM*	3%	i
CC1(Cc2ccc3c(c2)OCO3)C(=O)Nc2ccc(-c3cccc(C(F)(F)F)c3)cc21 (stereo unspecified)	i	-21%	-2%	i
Oc1ccc(C23CC4CC(CC(C4)C2)C3)cc1O	?	6.3µM*	2.8µM*	i
O=C(Nc1ccc(Cl)cn1)c1cnn2c1NC(=C1CC1)C=C2C(F)F	·	·	1%	·
Cc1nnc(SCc2ccc(C(=O)Nc3cc(Cl)ccc3C)cc2)s1	i	10µM*	0%	i
COc1ccc2nc(-c3ccccc3)[nH]c2c1	i	18%	-18%	i
SMILES	Abeta yeast res	TDP43 rescue	aSyn rescue	FUS suppressor
COc1ccc(OC)c(CNC(=O)C2CCN(S(=O)(=O)c3cn(C)cn3)CC2)c1	i	9%	·	i
Cc1nnc2sc(-c3ccncc3)nn12	i	8%	13%	i
CC(=O)Nc1cc(C(F)(F)F)ccc1Oc1cccc(Br)c1	i	11µM*	1%	i
CCCCc1cccc2[nH]cc(C)c12	·	·	·	i
O=[N+]([O-])c1ccc2c(c1)C=C/C2=C/c1ccccc1	·	·	-9%	·
CC(C)(C)n1nnnc1C(c1ccccc1)N1CCN(c2ccc(C(F)(F)F)cn2)CC1 (stereo unspecified)	i	35µM*	-1%	i
O=C(CCNS(=O)(=O)c1ccccc1)OCc1ccc([N+](=O)[O-])cc1	i	29%	1%	i
CNc1nc(-c2ccccc2)[n+](-c2ccc(C)cc2)s1	i	14µM*	-9%	i
